Results taken from paper PMC7826789 (International Journal of Molecular Sciences, 2021).

What follows are compounds tested on ACVRL1. Settings: Compound Concentration (nM):1000.
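Also: KINOMEscan scanMAX binding as percent activity remaining versus control; lower means stronger binding.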

SMILES | Percent Control
COc1ccc2[nH]c3c4[nH]c5ccc(OC)cc5c4c4c(c3c2c1)C(=O)NC4=O [GW296115X] | 100%
COc1cc(C=NNc2ncnc3c2cnn3-c2ccccc2)ccc1O [GW513184X] | 67%
NS(=O)(=O)c1ccc(N/N=C2\C(=O)Nc3ccc(Cl)cc32)cc1 [GW280670X] | 100%
COc1cc(N2CCN(C(C)C)CC2)ccc1Nc1nc(Nc2ccc(F)cc2C(=O)NC[C@@H](O)CO)c2cc[nH]c2n1 [GSK1392956A] | 86%
Cc1cc(O)cc(C)c1/C=C/c1cncc(C(N)=O)c1 [GW435821X] | 2.6%
COC(=O)Nc1nc2ccc(Oc3ccc(NC(=O)Nc4cc(C(F)(F)F)ccc4F)cc3)cc2s1.Cl [GW693917A] | 65%
CC(C)COC(=O)c1ccc2c(c1)/C(=C/Nc1ccc(S(N)(=O)=O)cc1)C(=O)N2 [GW416981X] | 100%
CCS(=O)(=O)c1ccc(OC)c(Nc2ncc(-c3cccc(OC)c3)o2)c1 [GW580509X] | 50%
COc1cccc(-n2ncc3c(N/N=C/c4ccncc4)ncnc32)c1 [GW784752X] | 3.7%
COc1ccc2c(-c3ccnc(Nc4cccc(OC(F)(F)F)c4)n3)cnn2n1 [GW810372X] | 100%
O=C1Nc2ccc(C(=O)c3ccco3)cc2C1=Cc1cc(Cl)c(O)c(Cl)c1 [GW406108X] | 100%
NS(=O)(=O)c1ccc(Nc2ncc(-c3ccccc3)o2)cc1 [GW572399X] | 100%
COc1cc2ncn(-c3cc(O[C@H](C)c4ccccc4Cl)c(C(N)=O)s3)c2cc1OC [GSK237701A] | 100%
Nc1ncnc2occ(-c3ccc(NC(=O)Nc4cc(C(F)(F)F)ccc4F)cc3)c12 [GW770249X] | 100%
NS(=O)(=O)c1ccc(N/N=C2\C(=O)Nc3ccc(C(=O)NCCc4c[nH]cn4)cc32)cc1 [GW300660X] | 100%
